# Compounds without any hit were thinned out: in the full panel of roughly 83,000, 20% have a hit.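 Percent growth is the endpoint: 0 to 100 indicates growth inhibition (40 means 60% inhibition), 0 means no net growth, and negative values indicate cell death.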 Unmarked numbers belong to inactive results. The source made the active and inactive calls. How the source made its calls: active means growth percent below 10; inactive means the rest.
# How the values were obtained:
# Experiment in all cases: NCI-60 one-dose screen, 48 h (100 = growth as untreated, 0 = no growth, -100 = all killed)
# Conditions in all cases: 10 µM unless noted
# OVCAR-8 ovarian = tested on: OVCAR-8 ovarian
# OVCAR-5 ovarian = tested on: OVCAR-5 ovarian
# OVCAR-4 ovarian = tested on: OVCAR-4 ovarian
# IGROV1 ovarian = tested on: IGROV1 ovarian
# OVCAR-3 ovarian = tested on: OVCAR-3 ovarian
# NCI/ADR-RES ovarian = tested on: NCI/ADR-RES ovarian
# T-47D breast = tested on: T-47D breast
# SK-OV-3 ovarian = tested on: SK-OV-3 ovarian
# HS 578T breast = tested on: HS 578T breast
SMILES,growth (OVCAR-8 ovarian),growth (OVCAR-5 ovarian),growth (OVCAR-4 ovarian),growth (IGROV1 ovarian),growth (OVCAR-3 ovarian),growth (NCI/ADR-RES ovarian),growth (T-47D breast),growth (SK-OV-3 ovarian),growth (HS 578T breast)
COc1ccc(/C=C2\NC(=S)NC2=O)cc1,104%,95.2%,117%,96%,107%,115%,86.3%,,
CC1SC(c2c(Cl)cccc2Cl)N(NC(=O)c2[nH]c3ccc(F)cc3c2-c2ccccc2)C1=O (stereo not drawn),33.1%,78.3%,-54.7% (active),-6.28% (active),-62.2% (active),,2.88% (active),19.1%,
CCn1c2ccccc2c2ccc(C(C)=O)cc21,104%,89.9%,96.7%,111%,,101%,96.6%,111%,144%
CN1COc2ccc3ccccc3c2C1,93%,77%,91.7%,86.3%,98.9%,89.8%,88.2%,103%,
CCOC(=O)C(Cc1ccccc1)(C(=O)OCC)C(Br)C(=O)c1ccccc1 (stereo not drawn),81.4%,98.1%,39.8%,75.1%,61.3%,85.1%,,,83.1%
ClC1=C(Cl)C(Cl)=C(Cl)C1=C/C=C/c1ccccc1,-41.7% (active),-77.9% (active),14.7%,,-88.7% (active),-0.902% (active),-4.63% (active),-22% (active),-5.58% (active)
CC(c1ccccn1)C(C)(O)C(C)c1ccccn1 (stereo not drawn),101%,98%,112%,112%,106%,107%,118%,114%,
Cc1ccc(C=C2C(Cl)=C(Cl)C(Cl)=C2Cl)cc1,-42.9% (active),-80.7% (active),-35.3% (active),,,-3% (active),-44.6% (active),-38.5% (active),
COc1ccc2nc3cc(Cl)ccc3c(Nc3cc(C(C)C)c(O)cc3C)c2c1,50.4%,68.7%,30.2%,,,38%,13.9%,63.3%,65.5%
COc1cc(/C=C2\COc3ccc(O)cc3C2=O)cc(OC)c1,40.4%,73.7%,93.4%,73.2%,37.1%,65.8%,60.3%,91.7%,
CN(C)CCCN1c2nc3ccccc3cc2Sc2cc3ccccc3nc21,-67% (active),-58.5% (active),18.9%,,-81.4% (active),-23.1% (active),-71.9% (active),-35.3% (active),2.82% (active)
COc1cccc(CCC2C(=O)CCCC2=O)c1,116%,103%,124%,111%,99.9%,110%,97.4%,102%,
CN(C(=O)c1ccccc1)N(C)C(=O)c1ccccc1,103%,99.3%,,95.2%,127%,108%,94.5%,105%,109%
COc1c(O)cc2oc3cc(O)c(CC=C(C)C)c(O)c3c(=O)c2c1C/C=C(\C)CCC=C(C)C,24.4%,84.7%,72.6%,81.4%,62%,-39% (active),77.1%,,
N#CCNc1ccccc1N,93.1%,109%,97.2%,89.3%,101%,95.5%,59.9%,84.5%,
COc1ccc2c(c1)C(=O)/C(=C/c1cccc(OCC(=O)c3ccccc3)c1)CC2,78.6%,102%,81.5%,,89.2%,80.7%,70.6%,120%,98.6%
c1cnc2ccc3ncccc3c2c1,95.4%,164%,110%,,103%,128%,116%,106%,109%
Cc1c(C)c(N2C(=O)C=CC2=O)c(C)c(C)c1N1C(=O)C=CC1=O,96.1%,91%,104%,83.6%,45.1%,96.4%,113%,114%,

SMILES,growth (OVCAR-8 ovarian),growth (OVCAR-5 ovarian),growth (OVCAR-4 ovarian),growth (IGROV1 ovarian),growth (OVCAR-3 ovarian),growth (NCI/ADR-RES ovarian),growth (T-47D breast),growth (SK-OV-3 ovarian),growth (HS 578T breast)
Cc1ccccc1NC(=O)c1cc2ccccc2cc1O,60%,77.9%,56.1%,30.2%,-10.2% (active),27.8%,49.9%,61.1%,
CCc1ccc(CCN2C(=O)c3ccccc3C2=O)nc1,102%,129%,101%,,,128%,94.8%,98.1%,119%
CCCCCCCC1(C)NC(=O)NC1=O (stereo not drawn),104%,163%,105%,,115%,138%,123%,114%,114%
O=C(N1CCC(CN=c2cc3n(-c4ccc(Cl)cc4)c4ccccc4nc-3cc2Nc2ccc(Cl)cc2)CC1)N1CC1,-67.4% (active),-78.3% (active),-74.6% (active),-92.3% (active),,-45.5% (active),-46.8% (active),-63.7% (active),-56.4% (active)
CC/C(=C\c1ccc(N(C)C)cc1)c1ccncc1,54.7%,74%,69.5%,49.7%,42.3%,8.26% (active),40%,74.6%,
NC(=Nc1ccccc1)SCCCCSC(N)=Nc1ccccc1,83.7%,83.3%,77.3%,75.3%,72%,66.3%,62.2%,108%,
CCOC(=O)C1=NN(c2ccc(Cl)cc2)C2C3N(c4ccc(Cl)cc4)N=C(C(=O)OCC)N3c3ccccc3N12 (stereo not drawn),101%,101%,92.4%,76.7%,,101%,102%,115%,120%
CC(=O)Oc1ccc(C23c4ccccc4C2(OC(C)=O)c2cc(OC(C)=O)ccc23)cc1 (stereo not drawn),49.6%,86%,92.3%,91.9%,78.2%,39.3%,38.9%,,
Cc1c(C(N)=O)sc2c1c(=O)n(Cc1ccccc1)c1nnc(S(=O)(=O)CC(=O)Nc3ccc(Cl)cc3)n21,,82.7%,,40%,5.69% (active),108%,21.8%,18.7%,17.8%
O=C(NCCCO)c1cc(Cl)ccc1O,17.8%,45%,,28.1%,-14.9% (active),95.8%,30%,,19.3%
CCOC(Cc1c(N)[nH]c(=S)[nH]c1=O)OCC,96.2%,93.9%,,104%,120%,102%,99%,107%,120%
COc1ccc(C(=O)/C=C/c2c(Cl)nc3c(c(C)nn3-c3ccccc3)c2-c2ccc(Br)cc2)cc1,,99.6%,107%,116%,115%,108%,100%,97.3%,113%
CCN(CC)c1ccc(C(O)C2=CC(=O)c3ccccc3C2=O)cc1 (stereo not drawn),-3.87% (active),-23.8% (active),,-42.7% (active),-77.2% (active),84.4%,-60.6% (active),73.1%,-10.6% (active)
Cc1nn(-c2ccc(Cl)cc2)c2nc3c(nc12)c(=O)oc1ccccc13,,98%,113%,119%,118%,102%,111%,107%,107%
O=C(NCCc1ccccc1)C1CCC(=O)N1Cc1ccc(Br)cc1 (stereo not drawn),,94.4%,111%,103%,116%,107%,106%,101%,113%
c1ccc(-c2nn[nH]n2)c(-c2ccc(CN3CCN(c4nsc5ccccc45)CC3)cc2)c1,,96.8%,85.6%,113%,91.4%,92%,68.7%,105%,105%
COc1ccc(C(=O)COc2cccc(/C=C3\Oc4ccc5ccccc5c4C3=O)c2)cc1,70.1%,103%,,,72.4%,96.4%,37.9%,99.5%,93.3%
